Bioassay records as filed in PubChem BioAssay.
PPC-1+TRAIL kill = kills PPC-1 cancer cells in the presence of TRAIL | PPC-1 cells + TRAIL, ATPLite viability luminescence | cell killing (% activity), % at 4 µM or 5 µM | 220,000 tested, 0.41% active;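 active = cell killing above 50% in the first pass at 4 µM, then a duplicate retest at 5 µM averaging 50% or more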
TRAIL sens C8 = sensitizes caspase-8 expressing cells to TRAIL. 360,000 tested, 1% active. NB7+C8 cells + TRAIL, ATPlite viability luminescence. AID 624354. inhibition (viability loss, TRAIL sensitization), % at 10 µM;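 active = compounds causing at least 50% loss of cell viability in the single-dose screen, relative to plate controls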
HIF-2a inh = inhibitors of HIF-2a | 786-0 RCC cells HIF-2a reporter, luciferase luminescence, overnight | inhibition, % at 18.8 µM | 360,000 tested, 0.72% active | AID 624352;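 active = inhibition of the luminescence signal of 40% or more relative to plate controls, in a single-dose primary screen at 18.75 µM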
iPSC survival up = enhancers of human iPSC single-cell survival; hiPSC single-cell survival, ATPlite luminescence; 100% = ROCK inhibitor wells, 0% = DMSO; 360,000 tested, 0.044% active; survival enhancement, % at 20 µM; in the data active = survival enhancement above about 18%;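 also: cells exposed to compounds for 16 hours before the ATP read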
CF NFkB block = inhibitors of cystic fibrosis induced NF-kB. inhibition, % at 5 µM. 360,000 tested, 0.86% active. KKLEB NF-kB-GFP reporter, PAF-induced, GFP fluorescence overnight;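 active = at least 50% inhibition at 5 µM, scaled per plate between neutral and stimulator controls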;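 also: PAF is a Pseudomonas aeruginosa culture filtrate used as stimulus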
KKLEB tox = counter-screen for CF NF-kB inhibitors: cytotoxicity; 360,000 tested, 0.36% active; AID 602141; activity change (cytotoxicity), % at 5 µM; KKLEB CF airway cells viability, ATPlite luminescence, overnight; stronger effect = lower value; cells stimulated with P. aeruginosa culture filtrate;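 active = corrected activity change at or below -50% at 5 µM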
Each line names hits and unclear results; the compound was inactive in the other large screens. Only some compounds are listed: those with a hit (about 2.2% of all), similar ones and a draw of the others.

CCOC(=O)C1(CC2CCCCO2)CCN(S(=O)(=O)c2cccc(F)c2)CC1 (centres undefined)	none
NC(C(=O)O)C1ON=C(Cl)C1O (centres undefined)	TRAIL sens C8 78 (no result: PPC-1+TRAIL kill)
O=C(c1ccc2ccccc2c1)C1CCCN(C(=O)c2noc3c2CCCC3)C1 (centres undefined)	none
COc1ccccc1-c1oc2ccccc2c1C#CC1(O)CCCCC1	none (no result: PPC-1+TRAIL kill)
C/C(=N\NC(=O)c1ccc(F)cc1)c1ccccn1	TRAIL sens C8 55 (no result: PPC-1+TRAIL kill)
Cc1ccc(-n2c(Cl)c(Cl)nc(Cl)c2=O)cc1	HIF-2a inh 94, CF NFkB block 88, KKLEB tox -94
Cc1cc(/C=C\c2ccc3cc(N(C)C)ccc3[n+]2C)c(C)n1-c1ccccc1	TRAIL sens C8 60.5 (no result: PPC-1+TRAIL kill)
COc1cccc(NC(=O)c2cc3ccccc3o/c2=N\O)c1	TRAIL sens C8 55.0 (no result: PPC-1+TRAIL kill)
NC(=O)c1cc(Cl)ccc1OCC(=O)Nc1ccc2c(c1)OCO2	TRAIL sens C8 69 (no result: PPC-1+TRAIL kill)
COC(=O)C1=C(C(=O)OC)[C@@H]2N(C)c3ccc(OC)cc3[C@@]23C[C@@H](C(=O)OC)N(C(=O)c2cccs2)C3=N1	CF NFkB block 54 (no result: PPC-1+TRAIL kill)
c1ccc(-c2noc(-c3ccc4c(c3)OCO4)n2)cc1	none
COc1cc(OC)cc(-c2sc3ccc(OC)cc3c2-c2ccc(OCCN3CCCCC3)cc2)c1	CF NFkB block 68.6, KKLEB tox -75.0 (no result: PPC-1+TRAIL kill)
COc1ccccc1C(=O)Nc1nc(-c2cccs2)c(NC(C)=O)s1	TRAIL sens C8 51
COc1ccc(C(=O)N2CCOC2CNC(=O)C(=O)NCCc2ccccc2OC)cc1 (centres undefined)	none (no result: PPC-1+TRAIL kill)
Cc1ccc(OCC(=O)Nc2ccc(Cl)cc2)c(-n2nc3ccccc3n2)c1	CF NFkB block 70, KKLEB tox -70
CC(C)C(CCNC1CCN(C)CC1)c1ccc(Cl)cc1 (centres undefined)	none (no result: PPC-1+TRAIL kill)
COc1ccc(-n2nc(C(=O)NCC(=O)N3CCC(C)CC3)c3ccccc3c2=O)cc1Cl	none (no result: PPC-1+TRAIL kill)
COc1cc2c(O)c3c(c(-c4ccc5c(c4)OCO5)c2cc1OC)C(=O)OC3	CF NFkB block 76.5, KKLEB tox -73.1
Cc1nc(C)c(Oc2cccc(C(F)(F)F)c2)c(=O)[nH]1	none
Cc1ccc(C(=O)N2CC(C)CC(C)C2)cc1NC1=NC2CS(=O)(=O)CC2S1 (centres undefined)	none (no result: PPC-1+TRAIL kill)
Cc1ccc(-n2nc(C)c3c(C)cc(=O)[nH]c32)cc1	iPSC survival up 21.9
COc1cccc(C(=O)/C=C2\Sc3ccccc3N2C)c1	TRAIL sens C8 51.2
Cc1nc2ccccc2c(=O)n1/N=C/c1c(O)ccc2ccccc12	none
O=C(CC(Nc1ccc(Cl)cc1)C(=O)O)c1ccccc1 (centres undefined)	TRAIL sens C8 61.6
Cc1ccc(-c2noc(-c3ccccc3Br)n2)cc1	TRAIL sens C8 51
C=CCN=C1NN=C(c2cc(C)n(CC=C)c2C)CS1	TRAIL sens C8 51.5, HIF-2a inh 58.1
CCCc1nc2c(=O)n(C)c(=O)nc-2n(C)n1	TRAIL sens C8 96.5, HIF-2a inh 80.1, CF NFkB block 97.3
CNc1nc(Cl)nc(NC(C)(C)C)n1	iPSC survival up 17
COc1cccc(/C=N/n2nnnc2N)c1OCC#N	none (no result: PPC-1+TRAIL kill)
O=C(NCC1CCCN1S(=O)(=O)c1cccs1)C(=O)Nc1ccccc1Cl (centres undefined)	none (no result: PPC-1+TRAIL kill)
CN(C)c1cccc(C(=O)OCC(=O)N(Cc2ccccc2)C2CCS(=O)(=O)C2)c1 (centres undefined)	none
CCN(CC)CCCNc1ccc(-c2nnc(-c3ccc(OCC(C)C)cc3)o2)cn1	TRAIL sens C8 86.6 (no result: PPC-1+TRAIL kill)
COc1ccc(C(=O)Nc2cccc(OC)c2)cc1	TRAIL sens C8 53.4
COc1ccc2cc(/C=N/O)c(Cl)nc2c1	none
COc1cc2c(-c3ccc4cc[nH]c4c3)c(-c3ccc(C#N)cc3)oc(=O)c2cc1OC	none (no result: PPC-1+TRAIL kill)
CSc1nnc(NC(=O)c2ccc3c(c2)OCO3)s1	TRAIL sens C8 73.9 (no result: PPC-1+TRAIL kill)
